Compound activity as filed in PubChem BioAssay.
Rows were chosen to be rich in hits. Some 0.82% of all compounds tested hit in one or more screens of this group.
C-LANA FP: inhibitors of KSHV C-LANA binding to DNA, primary screen, biochemical, fluorescence polarization, FAM-LBS DNA, MBP-C-LANA, single point. AID 504423, 2011. inhibition, % at 9 µM. Kaposi's sarcoma herpesvirus LANA C-terminal domain (residues 932-1162) DNA binding. hit rate 0.078% among 340,000;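 active = highest replicate inhibition at or above 60% at 9 µM, even if other replicates fall short; inactive = all replicates below 60% inhibition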
E coli Lon inh: inhibitors of E. coli Lon protease, primary screen, biochemical, fluorescence polarization | purified E. coli Lon protease | inhibition, % at 7.94 µM | hit rate 0.42% among 360,000 | AID 602123, 2011; in the data active = inhibition above about 13%, passing the limit was not always enough
cardiac RTF act: cardiac RTF calcium sensitivity activators, primary screen, biochemical, IANBD-TnC fluorescence, EC20 calcium; Troponin I, cardiac muscle (Homo sapiens) + Troponin T, cardiac muscle (Homo sapiens) + …; IANBD-labeled TnC RTF fluorescence at EC20 calcium; 0% EC20 calcium, 100% full calcium; activation, % at 7.2 µM; hit rate 0.24% among 340,000;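 active = activation above the mean over all tested compounds plus 3 SD, cut at about 30% in these data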;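 also: rise in fluorescence read as greater calcium sensitivity of cardiac thin filaments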
RTF Ca sens inh: cardiac RTF calcium sensitivity inhibitors, primary screen, biochemical, IANBD-TnC fluorescence, EC70 calcium; Troponin I, cardiac muscle (Homo sapiens) + Troponin T, cardiac muscle (Homo sapiens) + …; IANBD-labeled cardiac RTF, Ca2+ fluorescence; inhibition, % at 7.15 µM; hit rate 0.12% among 340,000;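 active = inhibition above the mean inhibition of all tested compounds plus 3 SD, cut at about 17% in these data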;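 also: assay run at fixed EC70 calcium of 1.6 mM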
Keap1-Nrf2 PPI: Keap1-Nrf2 protein-protein interaction inhibitors, primary screen, biochemical, fluorescence polarization, single point; Keap1 Kelch-Nrf2 peptide fluorescence polarization, 1536-well; Kelch-like ECH-associated protein 1 (Homo sapiens), Q14145; hit rate 0.15% among 340,000; inhibition, % at 9.4 µM; in the data active = inhibition above about 12%;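 also: human Keap1 Kelch domain with fluorescein labeled Nrf2 9mer peptide probe; higher means more block of Keap1 binding to Nrf2 peptide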
Target sequence (Q14145 whole entry, looked up, the tested form may be a part): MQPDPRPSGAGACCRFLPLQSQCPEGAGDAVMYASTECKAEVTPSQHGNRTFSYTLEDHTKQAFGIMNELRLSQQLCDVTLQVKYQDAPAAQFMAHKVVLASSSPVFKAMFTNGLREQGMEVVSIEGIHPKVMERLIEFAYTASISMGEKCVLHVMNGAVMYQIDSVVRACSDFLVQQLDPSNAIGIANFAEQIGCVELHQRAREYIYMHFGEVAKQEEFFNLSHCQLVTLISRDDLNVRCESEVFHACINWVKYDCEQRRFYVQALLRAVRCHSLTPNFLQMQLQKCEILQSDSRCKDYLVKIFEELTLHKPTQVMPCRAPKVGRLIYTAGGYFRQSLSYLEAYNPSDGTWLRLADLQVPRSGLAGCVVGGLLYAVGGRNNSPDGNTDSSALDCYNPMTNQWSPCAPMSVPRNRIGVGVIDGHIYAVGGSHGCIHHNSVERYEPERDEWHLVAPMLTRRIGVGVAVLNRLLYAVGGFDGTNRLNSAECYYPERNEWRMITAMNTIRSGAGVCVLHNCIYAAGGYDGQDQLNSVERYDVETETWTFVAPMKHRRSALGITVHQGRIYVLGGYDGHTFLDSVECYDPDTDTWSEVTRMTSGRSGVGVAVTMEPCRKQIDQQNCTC
Keap1 Kelch bind: Keap1 Kelch domain binders by thermal stabilisation, dose response, biophysical, thermal shift, RT-PCR instrument, cherry-pick; hit rate 8% among 400; shares compounds with Keap1-Nrf2 PPI; AID 651823, 2012; delta Tm; active compounds read high; max delta Tm, degrees C; in the data active = max delta Tm above about 0.48 degrees C
Sypro dye melt: Sypro Orange dye melt without protein, dose response, artefact control for Keap1-Nrf2 interaction inhibitor project, biochemical, thermal shift counterscreen, cherry-pick; shares compounds with Keap1-Nrf2 PPI; Sypro Orange dye-only thermal melt, no protein, delta Tm; top dose 26 µM; delta Tm, degrees C (concentration not given with the values); 140 tested, under 10 active; AID 651858, 2012;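 active = at highest dose tested, delta Tm positive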
Numbers stand for hits; - = inactive; . = no result shown.

SMILES | C-LANA FP | E coli Lon inh | cardiac RTF act | RTF Ca sens inh | Keap1-Nrf2 PPI | Keap1 Kelch bind | others
O=C1NC[C@@H](CCCCN2C[C@H](Cc3ccc(O)cc3)N(CC3CCCCC3)C(=O)C2=O)N(CCC2CCCCC2)C1=O | . | - | . | . | . | .
CCCCCSc1nnc2c(n1)OC(C)N(C(C)=O)c1ccccc1-2 (stereo unspecified) | - | - | - | - | 13 | -
Cc1ccc(S(=O)(=O)N(C)C[C@@H]2OCc3cnnn3CCCC(=O)N([C@@H](C)CO)C[C@H]2C)cc1 | . | - | . | . | . | .
CC(C)(C)c1ccccc1NC(=O)NC1CCN(Cc2c(F)cccc2Cl)CC1 | - | - | . | . | 20.9 | -
COC(=O)Oc1ccc(/C=C/C(=O)OC(C)C)cc1OC(=O)OC | - | - | - | - | - | .
COc1ccccc1N(C)S(=O)(=O)c1ccc(C(=O)NCc2ccccc2CN2CCCC2)cc1 | - | - | - | - | 47 | -
Cc1ccc(C)c(N2CCN(C(=O)c3cc4ccccn4n3)CC2)c1 | - | - | 103 | - | 16 | - | Sypro dye melt=-
CCOC(=O)c1[nH]c(C)c(C(=O)OC)c1C | - | - | - | - | - | .
O=C(NC(=S)Nc1cccc([N+](=O)[O-])c1)c1ccccc1 | - | - | . | . | - | .
CCOC(=O)[C@]12CCC=C1N(Cc1ccco1)C(=O)[C@H](CC(=O)NCC1CCCCC1)C2 | . | - | . | . | . | .
CC1=C(C(=O)N(C(C)C)C(C)C)CC(CC(=O)NCc2cccc3ccccc23)C(=O)N1CCC1=CCCCC1 (stereo unspecified) | . | - | . | . | . | .
COc1cc2oc(=O)cc(CN3CCCCC3)c2cc1Cl | . | - | . | . | . | .
O=C(C1=NN(c2ccccc2)C2C(=O)N(c3ccccc3)C(=O)C12)c1ccccc1 (stereo unspecified) | - | - | 33.1 | - | 53.7 | - | Sypro dye melt=-
CC(C)Cn1c(N)c(C(=O)CSc2nnc(-c3ccco3)n2C)c(=O)n(C)c1=O | . | - | - | - | 68.4 | -
Cc1cccc(-c2ccc3[nH]c4c(c3c2)CCN2C[C@@H]([C@H](C)OC(=O)Nc3ccccc3C)[C@@H](N(C)C(=O)Nc3ccccc3C)C[C@@H]42)c1 | . | - | . | . | . | .
Cc1ccc(CN2CC[C@H]3C=CCc4cccc(c43)C2)cc1 | - | - | - | - | - | .
COc1cc2c3nnc(-c4ccc(F)cc4)c-3cn(Cc3ccccc3)c2cc1OC | - | - | - | - | 16 | - | Sypro dye melt=-
COC(=O)C1=C(C)NC(C)=C(C(=O)OCC2CCCO2)C1c1ccc(Cl)c([N+](=O)[O-])c1 (stereo unspecified) | - | - | - | - | - | .
Oc1[nH]c2ccccc2c1N=Nc1ccccc1F | - | - | 282.1 | - | 21.4 | -
COC(=O)N/N=C/c1cn(Cc2ccccc2Cl)c2ccccc12 | - | - | - | - | 17 | - | Sypro dye melt=-
Cc1ccc(NC(=S)NCc2ccc(F)cc2)c(C)c1 | - | - | - | - | 22.5 | - | Sypro dye melt=-
CC(C)c1ccc(Nc2nc(N3CCOCC3)nc(N3CCOCC3)n2)cc1 | . | - | . | . | . | .
CCOC(=O)[C@]12CCCC=C1N(Cc1ccco1)C(=O)[C@H](CC(=O)NCC1CCCCC1)C2 | . | - | . | . | . | .
C=CCOc1ccc(CNc2ccc(NC(=O)CC(C)C)cc2)cc1OC | - | - | - | - | 17 | -
CN1OC[C@@H]2CN(C(=S)NCCc3ccccc3)[C@H](c3ccc(-n4ccnc4)cc3)C[C@@H]21 | . | - | . | . | . | .
SMILES | C-LANA FP | E coli Lon inh | cardiac RTF act | RTF Ca sens inh | Keap1-Nrf2 PPI | Keap1 Kelch bind | others
O=[N+]([O-])c1cncc([N+](=O)[O-])c1Nc1cccc(O)c1 | - | - | - | - | 35.2 | -
O=S(=O)(c1ccc2nnn(O)c2c1)N1CCOCC1 | - | - | - | - | - | .
COc1ccc(C2C(C(=O)c3cccs3)=C(O)C(=O)N2c2nncs2)cc1 (stereo unspecified) | 64 | 62 | 32 | - | 55 | -
COc1cc(CO)ccc1Oc1nc2ccccc2n2cnnc12 | - | - | - | - | 31 | -
O=c1[nH]c(/C=C/c2cccc3ccccc23)nc2ccccc12 | - | - | - | - | 16.6 | - | Sypro dye melt=-
O=C(Nc1ccc2c(c1)OCCO2)C1c2ccccc2OCC(=O)N1CCc1c[nH]c2ccccc12 (stereo unspecified) | . | - | . | . | . | .
O=C(NC1(O)C(=O)c2ccccc2C1=O)c1c(Cl)cccc1Cl | . | - | . | . | 19 | - | Sypro dye melt=-
O=C(Nc1ccc2c(c1)OCCO2)c1[nH]c(C(F)(F)F)nc1-c1ccccc1 | . | - | . | . | . | .
C=CCn1c(=O)/c(=C/c2ccsc2)s/c1=C(\C#N)C(=O)NCCN1CCOCC1 | - | - | - | - | 13.2 | -
CN(C)CCNC(=O)c1c(NC(=O)c2ccccc2)sc2c1CCCC2 | . | - | - | - | 17 | -
CN(N=Nc1cccc([N+](=O)[O-])c1)c1ccccc1 | - | - | - | - | - | .
COc1ccc(C)cc1S(=O)(=O)NCC(c1ccco1)N1CCc2ccccc2C1 (stereo unspecified) | - | - | - | - | - | .
CCc1nc2ccc(C(=O)NCc3ccc4c(c3)OCO4)cn2c1N(CCC(C)C)CCN(C)C | . | - | . | . | . | .
CN1/C(=C\C=C(C#N)C#N)C(C)(C)c2ccccc21 | - | - | - | - | 45 | -
CCOC(=O)Nc1nnc(CCc2ccccc2)s1 | - | - | - | - | - | .
CCn1cc(CN2CCC(n3nccc3NC(=O)C3CCCC3)CC2)c(C)n1 | - | - | - | - | - | .
N#Cc1cc2c(nc1SCc1ccccc1)CCC2 | - | - | - | - | - | .
Cc1ccc(OC(C)C(=O)N2CCN(c3ccccn3)CC2)cc1 (stereo unspecified) | - | - | - | - | 35 | -
COC(=O)N(C)C[C@@H]1OCc2cnnn2CCCC(=O)N([C@@H](C)CO)C[C@H]1C | . | - | . | . | . | .
CS(=O)(=O)N1CCCC(C(=O)Nc2ccc(F)c(F)c2)C1 (stereo unspecified) | - | - | - | - | 42 | - | Sypro dye melt=-
CCOC(=O)CSc1nc2nc(Cl)c(Cl)nc2[nH]1 | . | - | . | . | . | .
O=C(Cc1ccc(Cl)cc1)Nc1ccc(S(=O)(=O)Nc2ncccn2)cc1 | - | - | - | - | - | .
CN1/C(=C\C=C(/C#N)C(=O)Nc2ccc(Cl)cc2)C(C)(C)c2ccccc21 | - | - | - | - | 14 | -
O=C(Nc1ccccc1C(=O)N1CCCCCC1)c1ccc(F)cc1 | - | - | - | - | 35 | - | Sypro dye melt=-
CCCCC1=CC2=C(c3ccco3)C(=O)C(C)(OC(=O)c3ccc(OC)cc3)C(=O)C2=CN1CCCN(CC)CC (stereo unspecified) | - | - | - | - | - | .
O=C(Cc1ccc(S(=O)(=O)N2CCCC2)s1)Nc1nc2c(s1)CCCC2 | - | - | - | - | 13.1 | - | Sypro dye melt=-
CN(N=Nc1ccc([N+](=O)[O-])cc1)c1ccccc1 | 101 | - | 511 | - | 113 | -
